Experimental data published in PubChem BioAssay (NCI).
This is part of a sample that, as a whole, favours compounds with a hit. Of some 83,000 tested, about 20% had one in any assay.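 Cells were grown in 96-well plates and exposed to the test compound at a single concentration for 48 hours; results are reported as percent growth, with values below 10 considered active.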 The source made the active and inactive calls.

Assays:
Experiment in all cases: NCI-60 one-dose screen, 48 h (100 = growth as untreated, 0 = no growth, -100 = all killed)
Conditions in all cases: 10 µM
NCI-H23 lung = system: NCI-H23 lung
NCI-H226 lung = system: NCI-H226 lung
NCI-H322M lung = system: NCI-H322M lung
HOP-62 NSCLC = system: HOP-62 NSCLC
NCI-H460 lung = system: NCI-H460 lung
NCI-H522 lung = system: NCI-H522 lung
A549/ATCC NSCLC = system: A549/ATCC NSCLC
786-0 renal = system: 786-0 renal
COLO 205 colon = system: COLO 205 colon
DU-145 prostate = system: DU-145 prostate

Measured: growth

CC12O[C@H](C[C@@H](OC(=O)c3ccccc3)[C@H]1O)n1c3ccccc3c3c4c(c5c6ccccc6n2c5c31)C(=O)NC4=O
inactive: NCI-H23 lung 56.9% | NCI-H226 lung 32.3% | NCI-H322M lung 83.1% | HOP-62 NSCLC 33.4% | NCI-H460 lung 79.6% | NCI-H522 lung 66.7% | A549/ATCC NSCLC 50.9% | 786-0 renal 78.7% | COLO 205 colon 46.8% | DU-145 prostate 58.2%

CCN(CC)CCCOCCCNc1cc(OC)cc2cccnc12
inactive: NCI-H23 lung 83.8% | NCI-H226 lung 85% | NCI-H322M lung 98.7% | HOP-62 NSCLC 91.7% | NCI-H460 lung 103% | NCI-H522 lung 82.5% | A549/ATCC NSCLC 93.4% | 786-0 renal 104% | COLO 205 colon 31.2% | DU-145 prostate 116%

CCC(=O)N1C/C(=C/c2ccc(OC)cc2)C(=O)/C(=C/c2ccc(OC)cc2)C1
inactive: NCI-H23 lung 63.9% | NCI-H226 lung 29.5% | NCI-H322M lung 111% | HOP-62 NSCLC 20.5% | NCI-H460 lung 61.4% | NCI-H522 lung 20.6% | A549/ATCC NSCLC 32% | COLO 205 colon 27.2% | DU-145 prostate 18.7%
active: 786-0 renal 4.83%

O=C1c2ccc3c4c(ccc(c24)C(=O)N1CCNCc1ccccc1)C(=O)N(CCNCc1ccccc1)C3=O
active: NCI-H23 lung -49.4% | NCI-H322M lung -43% | NCI-H460 lung -26.7% | NCI-H522 lung -51.2%
inactive: NCI-H226 lung 115% | HOP-62 NSCLC 95.6% | A549/ATCC NSCLC 12.8% | 786-0 renal 52.4% | COLO 205 colon 24.1% | DU-145 prostate 20.7%

O=C(N/N=C/c1ccccc1O)C(O)(c1ccccc1)c1ccccc1
inactive: NCI-H23 lung 64.1% | NCI-H226 lung 71.1% | NCI-H322M lung 46% | HOP-62 NSCLC 59% | NCI-H460 lung 27.4% | NCI-H522 lung 27.9% | A549/ATCC NSCLC 52.8% | 786-0 renal 61.7% | COLO 205 colon 35.5% | DU-145 prostate 59.9%

Clc1ccc(/C=C2\CCCC3=C2N=C2SC=NN2C3c2ccc(Cl)cc2)cc1 (stereo not given)
inactive: NCI-H23 lung 94.8% | NCI-H226 lung 107% | NCI-H322M lung 96.2% | HOP-62 NSCLC 112% | NCI-H460 lung 97.2% | NCI-H522 lung 106% | A549/ATCC NSCLC 88.6% | 786-0 renal 103% | COLO 205 colon 113% | DU-145 prostate 98.3%

O=C(CC(c1ccccc1)N1CCOCC1)c1ccccc1 (stereo not given)
inactive: NCI-H23 lung 83.3% | NCI-H226 lung 90.8% | NCI-H322M lung 96.9% | HOP-62 NSCLC 88.2% | NCI-H460 lung 106% | NCI-H522 lung 88.5% | A549/ATCC NSCLC 97.4% | 786-0 renal 80.9% | COLO 205 colon 116% | DU-145 prostate 80.3%

Cc1cc(=O)n2nnc3c4ccccc4ccc3n12
inactive: NCI-H23 lung 94% | NCI-H226 lung 59.8% | NCI-H322M lung 96.3% | HOP-62 NSCLC 70% | NCI-H460 lung 83.9% | NCI-H522 lung 87.9% | A549/ATCC NSCLC 60.2% | 786-0 renal 89.8% | DU-145 prostate 98.8%
active: COLO 205 colon 8.79%

Cn1c(C(N)=O)cc2c1-c1nc(Nc3ccccc3)ncc1CCC2
inactive: NCI-H23 lung 52% | NCI-H226 lung 38.1% | NCI-H322M lung 46.6% | HOP-62 NSCLC 38.8% | NCI-H460 lung 37.6% | NCI-H522 lung 33.5% | A549/ATCC NSCLC 31.1% | 786-0 renal 49.9% | COLO 205 colon 59.8% | DU-145 prostate 55.5%

CN(C)CC(O)c1ccc2cc(Br)c3ccccc3c2c1 (stereo not given)
inactive: NCI-H23 lung 80.1% | NCI-H226 lung 78.7% | NCI-H322M lung 72.7% | HOP-62 NSCLC 62.1% | NCI-H460 lung 37% | NCI-H522 lung 65.6% | A549/ATCC NSCLC 57.1% | 786-0 renal 54% | DU-145 prostate 70.7%
active: COLO 205 colon -67.8%

O=[P@@]1(c2ccccc2)O[C@H](COCc2ccccc2)[C@@H](OCc2ccccc2)[C@H](OCc2ccccc2)[C@H]1O
inactive: NCI-H23 lung 64.4% | NCI-H226 lung 59% | NCI-H322M lung 86.9% | NCI-H460 lung 74.7% | NCI-H522 lung 42.2% | A549/ATCC NSCLC 83.3% | 786-0 renal 65.3% | COLO 205 colon 118% | DU-145 prostate 90.6%
active: HOP-62 NSCLC 7.83%

Fc1cc(C(F)(F)F)ccc1-c1cncnc1NC1CCCCCC1
inactive: NCI-H23 lung 92.6% | NCI-H226 lung 82.6% | NCI-H322M lung 104% | HOP-62 NSCLC 93.1% | NCI-H460 lung 102% | NCI-H522 lung 91.3% | A549/ATCC NSCLC 85.4% | 786-0 renal 97.9% | COLO 205 colon 105% | DU-145 prostate 101%

COc1cc(-c2cc(/C=C/C(=O)c3ccc4c(c3)OCO4)[nH]n2)cc(OC)c1OC
inactive: NCI-H23 lung 102% | NCI-H226 lung 84.6% | NCI-H322M lung 54.2% | HOP-62 NSCLC 48.7% | NCI-H460 lung 68.6% | NCI-H522 lung 57.4% | A549/ATCC NSCLC 87.2% | 786-0 renal 40.6% | COLO 205 colon 100% | DU-145 prostate 48%

O=C1/C(=C\c2ccc(Br)cc2)CN(C(=O)c2ccccc2F)C/C1=C\c1ccc(Br)cc1
inactive: NCI-H23 lung 23.5% | NCI-H322M lung 60.7% | NCI-H460 lung 43.3%
active: NCI-H226 lung -30.3% | HOP-62 NSCLC -7.85% | NCI-H522 lung -1.44% | A549/ATCC NSCLC 2.51% | 786-0 renal -52.4% | COLO 205 colon 5.27% | DU-145 prostate 6.51%

O=C(O)C(SC(C(=O)O)c1ccccc1)c1ccccc1 (stereo not given)
inactive: NCI-H23 lung 99.8% | NCI-H226 lung 95.9% | NCI-H322M lung 118% | HOP-62 NSCLC 107% | NCI-H460 lung 110% | NCI-H522 lung 108% | A549/ATCC NSCLC 103% | 786-0 renal 103% | COLO 205 colon 113% | DU-145 prostate 104%

COc1cc(-c2nnc(-c3c(-c4ccc(F)cc4)nc4ccccn34)o2)cc(OC)c1OC
inactive: NCI-H23 lung 80.8% | NCI-H226 lung 53.7% | NCI-H322M lung 91.8% | HOP-62 NSCLC 62.9% | NCI-H460 lung 52.5% | A549/ATCC NSCLC 70.7% | 786-0 renal 64.7% | COLO 205 colon 107% | DU-145 prostate 77%
active: NCI-H522 lung 4.71%

CCCCC/C=C/C(=O)CCc1ccc(O)c(OC)c1
inactive: NCI-H23 lung 89.2% | NCI-H226 lung 87.8% | NCI-H322M lung 106% | HOP-62 NSCLC 107% | NCI-H460 lung 97.3% | NCI-H522 lung 60.8% | A549/ATCC NSCLC 82.6% | 786-0 renal 91.1% | COLO 205 colon 108% | DU-145 prostate 76.9%

O=C1OCC2=C1C(c1cccc(Cl)c1)c1cc3c(cc1N2CCO)OCCO3 (stereo not given)
inactive: NCI-H23 lung 19.6% | NCI-H322M lung 35.3% | HOP-62 NSCLC 26.7% | A549/ATCC NSCLC 13.8% | 786-0 renal 23.7%
active: NCI-H226 lung -5.85% | NCI-H460 lung 0.852% | NCI-H522 lung -22.4% | COLO 205 colon -26.9% | DU-145 prostate -35.6%

CCCCCCCCCCCCCCCCCCOCC(COCCOCC[N+]1(CCCCCC(=O)[O-])CCCC1)Oc1ncccn1 (stereo not given)
active: COLO 205 colon -17.2%
inactive: NCI-H23 lung 46.5% | NCI-H226 lung 56% | NCI-H322M lung 101% | HOP-62 NSCLC 21.3% | NCI-H460 lung 23.7% | NCI-H522 lung 12.9% | A549/ATCC NSCLC 51.2% | 786-0 renal 52.8% | DU-145 prostate 77.6%

Cc1[nH]nc2c1C(c1cnn(C)c1)C(C#N)=C(N)O2 (stereo not given)
inactive: NCI-H23 lung 101% | NCI-H226 lung 105% | NCI-H322M lung 96.9% | HOP-62 NSCLC 97.9% | NCI-H460 lung 104% | NCI-H522 lung 80.4% | A549/ATCC NSCLC 96.1% | 786-0 renal 102% | COLO 205 colon 114% | DU-145 prostate 110%

COc1ccc(N2C(=O)C3c4[nH]c5ccc(OCc6ccccc6)cc5c4C4CCC(C(C)C)CC4C3C2=O)cc1 (stereo not given)
inactive: NCI-H23 lung 104% | NCI-H226 lung 104% | NCI-H322M lung 102% | HOP-62 NSCLC 113% | NCI-H460 lung 103% | NCI-H522 lung 34.6% | A549/ATCC NSCLC 99.4% | 786-0 renal 97.6% | COLO 205 colon 102% | DU-145 prostate 113%

CC(C)=CCc1ccc(O)c(=O)cc1C(C)C
active: NCI-H226 lung 4.5% | NCI-H460 lung 5.04% | A549/ATCC NSCLC 9.13% | 786-0 renal 6.68%
inactive: NCI-H23 lung 12.9% | NCI-H322M lung 10.5% | HOP-62 NSCLC 14.6% | NCI-H522 lung 28.5% | COLO 205 colon 26.7% | DU-145 prostate 28.5%

O=C1Nc2ccccc2C1=NC1CCCCC1
inactive: NCI-H23 lung 95.2% | NCI-H226 lung 92% | NCI-H322M lung 90.3% | HOP-62 NSCLC 88.3% | NCI-H460 lung 105% | NCI-H522 lung 70.4% | A549/ATCC NSCLC 103% | 786-0 renal 93.6% | COLO 205 colon 96.5% | DU-145 prostate 110%

O=C(Nc1cccc(-n2cc(-c3ccncc3)c(-c3ccc(O)c(Cl)c3)n2)c1)Nc1ccc(Cl)c(Cl)c1
inactive: NCI-H226 lung 51.1% | COLO 205 colon 77.8% | DU-145 prostate 11.5%
active: NCI-H23 lung 5.31% | NCI-H322M lung -6.78% | HOP-62 NSCLC 8.83% | NCI-H460 lung -4.26% | NCI-H522 lung -13.1% | A549/ATCC NSCLC 0.252% | 786-0 renal -6.94%

O=C1C(=O)c2ccccc2C(O)=C1CCCc1ccc(C2CCCCCC2)cc1
inactive: NCI-H23 lung 23.4% | NCI-H226 lung 37.6% | NCI-H322M lung 23.7% | HOP-62 NSCLC 40.8% | NCI-H460 lung 11.6% | NCI-H522 lung 42% | A549/ATCC NSCLC 22.7% | 786-0 renal 55.7% | COLO 205 colon 36.5% | DU-145 prostate 44%

CN(C)C(=S)N/N=C\C=N/NC(=S)N(C)C
active: NCI-H522 lung 1.5% | COLO 205 colon -1.67%
inactive: NCI-H23 lung 62.6% | NCI-H226 lung 76.9% | NCI-H322M lung 48.9% | HOP-62 NSCLC 92.9% | NCI-H460 lung 23.7% | A549/ATCC NSCLC 40.1% | 786-0 renal 85.3% | DU-145 prostate 37.4%

O=C(Nc1nc2ccccc2s1)Nc1ccc([N+](=O)[O-])cc1Cl
inactive: NCI-H23 lung 36.9% | NCI-H226 lung 103% | NCI-H322M lung 33.3% | HOP-62 NSCLC 110% | NCI-H460 lung 32.6% | COLO 205 colon 111% | DU-145 prostate 87%
active: NCI-H522 lung -22.6% | A549/ATCC NSCLC -53.1% | 786-0 renal -23.5%

CCN(CC)CCNC(=O)c1ccc(NC(C)=O)cc1
inactive: NCI-H23 lung 94.5% | NCI-H226 lung 110% | NCI-H322M lung 105% | HOP-62 NSCLC 103% | NCI-H460 lung 113% | NCI-H522 lung 111% | A549/ATCC NSCLC 98.5% | 786-0 renal 108% | COLO 205 colon 112% | DU-145 prostate 119%
